From PubChem
The list is not random: actives were taken first. Their share in the collection is about 6%.
DRD3 agonist – qHTS of D3 Dopamine Receptor Agonist: qHTS; D(3) dopamine receptor (Homo sapiens), P35462; D3R DiscoveRx beta-arrestin cells, luminescence, 90 min; max activation, %; 410,000 compounds, 0.58% hits; AID 652048, 2013; in the data active = max activation above about 30%; note: 0% is about no effect
Target sequence (P35462 whole entry, looked up): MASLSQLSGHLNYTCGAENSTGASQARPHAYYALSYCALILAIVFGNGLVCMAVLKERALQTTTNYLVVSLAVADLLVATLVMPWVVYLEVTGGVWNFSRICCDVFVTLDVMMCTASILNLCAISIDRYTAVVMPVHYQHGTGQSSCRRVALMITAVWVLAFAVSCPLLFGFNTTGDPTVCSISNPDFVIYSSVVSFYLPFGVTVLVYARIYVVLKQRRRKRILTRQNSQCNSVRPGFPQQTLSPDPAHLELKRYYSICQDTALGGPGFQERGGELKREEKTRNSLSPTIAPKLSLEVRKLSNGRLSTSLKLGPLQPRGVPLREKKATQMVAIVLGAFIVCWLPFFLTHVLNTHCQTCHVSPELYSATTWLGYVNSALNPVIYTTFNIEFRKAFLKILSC
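Agonist-mode cell screen: cells plated at 1500/well and incubated overnight at 37 °C, then exposed to library compounds for 90 min at 37 °C. Detection reagent was added for 30–60 min at room temperature, and luminescence was read.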
D1 potentiator – Potentiators of Human D1 Dopamine Receptor: qHTS; HEK293 TREx D1 cells, calcium flux, dopamine EC20 potentiation; potentiation, % at 10 µM; 360,000 compounds, 0.036% hits; AID 504651, 2011; in the data active = potentiation above about 30%; note: 0% is about no effect
D3 antag – qHTS of D3 Dopamine Receptor Antagonist: qHTS. D(3) dopamine receptor (Homo sapiens), P35462. D3R cells, DiscoveRx beta-arrestin luminescence, antagonist mode; stronger effect = lower value. max response, negative = inhibition, %. 360,000 compounds, 2.5% hits. AID 652054, 2013; in the data active = max response below about -50%; inconclusive = no clear call, values can overlap the other calls; note: % is set by controls: 0 for no effect and ±100 for the full control effect
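Cells expressing the human receptor were seeded at 1500 cells/well, incubated overnight at 37 degrees C in 5% CO2, then exposed to library compounds with dopamine controls for 90 minutes at 37 degrees C before luminescent detection.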
D1 antagonist – Antagonist of Human D 1 Dopamine Receptor: qHTS; HEK293 TREx D1 cells, calcium flux, dopamine EC80; stronger effect = lower value; activity change, negative = inhibition, % at 10 µM; 360,000 compounds, 3.2% hits; in the data active = activity change below about -30%; note: % is set by controls: 0 for no effect and ±100 for the full control effect
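HEK293 T-REx cells expressing inducible, force-coupled D1 receptor; no-wash Ca dye, 30–90 min RT. Cmpd → 180 s read at 1 Hz → EC80 DA → 180 s read.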
D1 agonist – Allosteric Agonists of the Human D1 Dopamine Receptor: qHTS; 360,000 compounds, 1% hits; AID 504660, 2011; HEK293 T-REx D1 cells, calcium flux, agonist mode; D(1A) dopamine receptor (Homo sapiens), P21728; activation, % at 2 µM; in the data active = activation above about 30%; note: 0% is about no effect
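Tetracycline-induced HEK293 TREx D1 cells, force-coupled to calcium signalling, were dye-loaded with a no-wash calcium kit. Compound was pin-added after a 10 s baseline. Fluorescence was read kinetically at 1 cycle/s for 180 s, with calcium rises flagged as agonism.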
* = called active by the depositor; ? = inconclusive; . = not tested or not shown.

SMILES	DRD3 agonist	D1 potentiator	D3 antag	D1 antagonist	D1 agonist
COc1ccc(-c2nc(CSc3nnc(C)n4c3cc3sccc34)c(C)o2)cc1	-24	-4	.	-12	-1
COc1ccc(Cn2ncc3c4sc(C)cc4n(C)c3c2=O)cc1	.	5	.	-10	2
CC1CCCCN1c1cc2c(cc1F)c(=O)c(S(=O)(=O)c1ccccc1)cn2Cc1ccccc1 (configuration not stated)	1	-1	.	2	7
FC(F)Oc1ccc(C2N=C(c3ccccc3)NO2)cc1 (configuration not stated)	-1	-3	1	-2	1
CC(C)(C)N(Cc1ccccc1)C(=O)CN1C(=O)NC2(CCCCCC2)C1=O	13	.	8	-75*	1
O=C(CCCOc1ccccc1)N1CCN(c2ccccc2)CC1	-20	-4	-53*	1	-1
O=C(NCCN1CCN(c2cccc(Cl)c2)CC1)Nc1ccccc1	-4	-4	-91*	-6	7
O=C(Cn1cnc2c(oc3ccccc32)c1=O)Nc1ccc(F)cc1F	-30	-2	.	-14	8
Cc1nnc(NC(=O)NC(C)N2C(=O)C3C4C=CC(C4)C3C2=O)s1 (configuration not stated)	-5	-6	-16	-5	2
COC(=O)C1=C(CSc2nc3ccccc3s2)NC(=O)NC1c1ccc(F)cc1 (configuration not stated)	3	6	-17	2	4
COc1ccccc1C(=O)Nc1ccccc1N1CCN(S(C)(=O)=O)CC1	1	-7	51	-37*	18
N#C/C(=C/c1ccc(-c2ccccc2[N+](=O)[O-])o1)C(N)=O	1	-11	1	-41*	0
O=C1C=CC(=O)C(C2=C3C(=O)N(CCc4ccccc4)CC(=O)N3CCC2)=C1	-1	-4	-72*	-7	-1
Cc1ccccc1COn1nnc2ccc(S(=O)(=O)N3CCOCC3)cc21	0	-1	-51*	-10	0
Cc1cccc(C)c1OCCCn1ccnc1	-3	-3	-11	6	7
O=C(C1CCCN(Cc2ccncc2)C1)N1CCc2ccccc2C1 (configuration not stated)	-7	-1	-72*	10	0
O=C(NCCc1c[nH]c2ccccc12)/C(=C\c1cccs1)NC(=O)c1ccccc1	3	-7	-29	-42*	0
CCOC(=O)[C@]12CCC=C1N(Cc1ccccc1)C(=O)[C@H](CC(=O)NCC13CC4CC(CC(C4)C1)C3)C2	-10	.	-53*	.	.
C=CCNC(=S)Nc1sc2c(c1C(=O)OCC)CCN(C(=O)OCC)C2	7	-5	7	6	1
O=C(NCc1cccnc1)c1ccc(Br)o1	-1	-6	13	-32*	0
Cc1cccc(C)c1-n1nnnc1C(c1cccc2ccccc12)N1CCN(C/C=C/c2ccccc2)CC1 (configuration not stated)	-11	.	-107*	.	.
Cc1ccc(C(=O)NCC(=O)NCCSc2ccc(Br)cc2)cc1	-13	-5	-57*	-18	3
O=C(c1ccc(COc2ccccc2Cl)o1)N1CCN(Cc2ccc3c(c2)OCO3)CC1	-24	-2	-10	9	2
CCC(=O)NC1=C(Cl)C(=O)C(NC(=O)CC)=C(Cl)C1=O	0	1	-62*	11	3
COc1ccc(C2NC(=O)C(C#N)=C(S)N2c2ccc(C)cc2)cc1OC (configuration not stated)	-4	19	1	-4	2
O=C(CCn1nnnc1CN1CCOCC1)N1CCC(c2cccc(Cl)c2)C1 (configuration not stated)	-12	-11	2	-80*	1
CC(C)c1ccc(OCC(=O)N(Cc2cccs2)C2CCS(=O)(=O)C2)cc1 (configuration not stated)	8	-1	.	-19	2
CC(C)Oc1ccc(C(=O)N(Cc2ccc(N(C)C)cc2)Cc2ccco2)cc1	1	0	.	-6	1
